From PMC8384837, “Expanding the binding specificity for RNA recognition by a PUF domain” come the findings set out here.

What all share (test): yeast three-hybrid, YBZ-1, SC-Leu-His + 0.5 mM 3-AT, 4 days
Common to all, as to conditions: tags: N-Gal4 AD-HA kept; label: inside an RPR1-promoter hybrid RNA with tandem MS2 sites; ssRNA

For one test, the target named is PUM1 PUF domain R4-EWG (Homo sapiens, UniProt Q14671 828-1176, N971E;H972W;Q975G). A digest of the protocol: (§1)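 The interaction score is the logarithmic change in variant frequency from input to selection. It uses log2, with a pseudocount of 1 for absent variants, and frequencies came from PCR-amplified, Illumina-sequenced repeat regions. The libraries were Pumilio-1 PUF domains randomized at the three base-contacting residues per repeat, co-expressed with matching RNA elements in strain YBZ-1 (LexA–MS2 coat fusion, HIS3 reporter). Plating lasted four days on SC-Leu (input) or SC-Leu-His + 0.5 mM 3-AT (selection).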

The target of a further test is PUM1 PUF domain R3-VCE (Homo sapiens, UniProt Q14671 828-1176, C935V;R936C;Q939E). An outline of the steps:
as §1

Another test concerns the target PUM1 PUF domain R8-RWQ (Homo sapiens, UniProt Q14671 828-1176, N1122R;Y1123W). A digest of the protocol: as §1
The target of the next test is PUM1 PUF domain R8-IYV (Homo sapiens, UniProt Q14671 828-1176, N1122I;Q1126V). A digest of the protocol:
as §1

Another test deals with PUM1 PUF domain R8-MYR (Homo sapiens, UniProt Q14671 828-1176, N1122M;Q1126R). A digest of the protocol: as §1
In the next test the target is PUM1 PUF domain R1-HLR (Homo sapiens, UniProt Q14671 828-1176, S863H;R864L;Q867R). A digest of the protocol:
as §1

A further test has as its target PUM1 PUF domain R5-SRL (Homo sapiens, UniProt Q14671 828-1176, C1007S;Q1011L). A digest of the protocol: as §1
Another test deals with T1, PUM1 PUF domain R6-LWR (Homo sapiens, UniProt Q14671 828-1176, N1043L;Y1044W;Q1047R).
T1 sequence: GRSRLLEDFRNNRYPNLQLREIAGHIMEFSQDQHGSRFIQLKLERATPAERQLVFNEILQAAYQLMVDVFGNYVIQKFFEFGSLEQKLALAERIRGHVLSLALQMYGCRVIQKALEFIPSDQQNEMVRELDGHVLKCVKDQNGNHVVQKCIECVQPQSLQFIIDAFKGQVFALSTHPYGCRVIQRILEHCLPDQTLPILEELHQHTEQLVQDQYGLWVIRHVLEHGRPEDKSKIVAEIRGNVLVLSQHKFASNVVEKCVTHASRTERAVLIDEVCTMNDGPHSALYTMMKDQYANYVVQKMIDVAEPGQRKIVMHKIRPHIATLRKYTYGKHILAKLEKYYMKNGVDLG
A digest of the protocol: as §1

Another test concerns the target PUM1 PUF domain R8-SWK (Homo sapiens, UniProt Q14671 828-1176, N1122S;Y1123W;Q1126K). An outline of the steps:
as §1

The next test addresses PUM1 PUF domain R3-GWF (Homo sapiens, UniProt Q14671 828-1176, C935G;R936W;Q939F). An outline of the steps:
as §1

In the case of “GGCUAGAACUAGUGGAUCCCCCGGCGCCCGGCGGCUCGAGCCCGGGUAAGUGUACAUAGUCUGCAUGCCGCCGGGCGCCAUGCCUGCAGGUCGACUCUAGAAAACAUG”, the binding signal in the test with PUM1 PUF domain R4-EWG was 1.12 log2 enrichment (interaction score).

Take “GGCUAGAACUAGUGGAUCCCCCGGCGCCCGGCGGCUCGAGCCCGGGUAAGUGUAAGUAGUCUGCAUGCCGCCGGGCGCCAUGCCUGCAGGUCGACUCUAGAAAACAUG”: in the test with PUM1 PUF domain R3-VCE, the binding signal was 3.08 log2 enrichment (interaction score).

Turning to “GGCUAGAACUAGUGGAUCCCCCGGCGCCCGGCGGCUCGAGCCCGGGUAAGCGUAAAUAGUCUGCAUGCCGCCGGGCGCCAUGCCUGCAGGUCGACUCUAGAAAACAUG”, the binding signal in the test with PUM1 PUF domain R8-RWQ was 5.71 log2 enrichment (interaction score); with PUM1 PUF domain R8-IYV, 2.44 log2 enrichment (interaction score); in the test with PUM1 PUF domain R8-MYR, 4.58 log2 enrichment (interaction score).

For the sequence “GGCUAGAACUAGUGGAUCCCCCGGCGCCCGGCGGCUCGAGCCCGGGUAAGUGUAAAUUGUCUGCAUGCCGCCGGGCGCCAUGCCUGCAGGUCGACUCUAGAAAACAUG”, the binding signal with PUM1 PUF domain R1-HLR was 2.68 log2 enrichment (interaction score).

Turning to “GGCUAGAACUAGUGGAUCCCCCGGCGCCCGGCGGCUCGAGCCCGGGUAAGUGUAAAUCGUCUGCAUGCCGCCGGGCGCCAUGCCUGCAGGUCGACUCUAGAAAACAUG”, the binding signal with PUM1 PUF domain R1-HLR is 3.24 log2 enrichment (interaction score).

“GGCUAGAACUAGUGGAUCCCCCGGCGCCCGGCGGCUCGAGCCCGGGUAAGUGUUAAUAGUCUGCAUGCCGCCGGGCGCCAUGCCUGCAGGUCGACUCUAGAAAACAUG”: the binding signal with PUM1 PUF domain R5-SRL was 2.41 log2 enrichment (interaction score).

Take “GGCUAGAACUAGUGGAUCCCCCGGCGCCCGGCGGCUCGAGCCCGGGUAAGUGUAAAUAGUCUGCAUGCCGCCGGGCGCCAUGCCUGCAGGUCGACUCUAGAAAACAUG”: the binding signal with PUM1 PUF domain R8-RWQ is 6.33 log2 enrichment (interaction score); with PUM1 PUF domain R5-SRL, 3.16 log2 enrichment (interaction score); with PUM1 PUF domain R3-VCE it was 2.11 log2 enrichment (interaction score); in the test with PUM1 PUF domain R4-EWG it was 3.6 log2 enrichment (interaction score); with PUM1 PUF domain R6-LWR it was 5.05 log2 enrichment (interaction score); in the test with PUM1 PUF domain R8-SWK, 5.34 log2 enrichment (interaction score). For the same sequence, the values for the binding signal with PUM1 PUF domain R8-IYV, with PUM1 PUF domain R8-MYR and with PUM1 PUF domain R3-GWF were 2.36 log2 enrichment (interaction score), 4.65 log2 enrichment (interaction score) and 5.35 log2 enrichment (interaction score), respectively.
